High-throughput results deposited in PubChem BioAssay by National Center for Advancing Translational Sciences (NCATS).
An excerpt weighted towards active compounds, which were near 0.52% of everything screened.
GLS inh: inhibitors of human glutaminase (GLS); O94925; GLS enzymatic activity, qHTS titration; Potency, µM (highest dose often 45.5 µM), hits mostly inhibitors; actives 0.21% (n = 410,000)
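Coupled fluorescence readout: glutamate oxidase/HRP/Amplex Red detect glutamate formed by hKGA from L-glutamine (1 mM solution added). Buffer 45 mM KH2PO4 pH 8.2, 0.02% Tween-20; reads at t0 and 30 min RT.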
Tb PFK inh-1: blocks T. brucei phosphofructokinase | Potency, µM (series often up to 57.5 µM), most hits filed as inhibitors | T. brucei PFK, ADP-Glo luminescence | O15648 | actives 0.17% (n = 330,000); further: nearly all actives have a fitted effect of over 60% in size
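Compounds were pin-transferred as a titration series up to 57 uM into substrate buffer (0.5 mM F6P, 0.1 mM ATP, pH 8.0), then 1.25 nM PFK was added and reactions ran 45 min before ADP-Glo detection.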
GCN5L2 inh: GCN5L2 (KAT2A) acetyltransferase inhibition; Q92830; GCN5L2 HAT assay, ThioGlo1 CoA-SH fluorescence; Potency, µM (titrated, usually from 58.9 µM), usual class: inhibitors; actives 0.21% (n = 390,000)
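Titration-based screen in which CoA formation is detected via maleimide probe ThioGlo1 (50uM) turning fluorescent on thiol reaction; substrates H3(1-25) 75uM and acetyl-CoA 70uM, GCN5L2 20nM, 20 min incubation at room temperature.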
USP2a inh: inhibitors of human ubiquitin-specific protease USP2a; O75604; USP2 core, Ub-CHOP2 coupled fluorogenic reporter, 485/531; Potency, µM (highest dose often 38.3 µM), most hits filed as inhibitors; actives 0.01% (n = 330,000); AID 463254
Target sequence (O75604 whole entry, looked up): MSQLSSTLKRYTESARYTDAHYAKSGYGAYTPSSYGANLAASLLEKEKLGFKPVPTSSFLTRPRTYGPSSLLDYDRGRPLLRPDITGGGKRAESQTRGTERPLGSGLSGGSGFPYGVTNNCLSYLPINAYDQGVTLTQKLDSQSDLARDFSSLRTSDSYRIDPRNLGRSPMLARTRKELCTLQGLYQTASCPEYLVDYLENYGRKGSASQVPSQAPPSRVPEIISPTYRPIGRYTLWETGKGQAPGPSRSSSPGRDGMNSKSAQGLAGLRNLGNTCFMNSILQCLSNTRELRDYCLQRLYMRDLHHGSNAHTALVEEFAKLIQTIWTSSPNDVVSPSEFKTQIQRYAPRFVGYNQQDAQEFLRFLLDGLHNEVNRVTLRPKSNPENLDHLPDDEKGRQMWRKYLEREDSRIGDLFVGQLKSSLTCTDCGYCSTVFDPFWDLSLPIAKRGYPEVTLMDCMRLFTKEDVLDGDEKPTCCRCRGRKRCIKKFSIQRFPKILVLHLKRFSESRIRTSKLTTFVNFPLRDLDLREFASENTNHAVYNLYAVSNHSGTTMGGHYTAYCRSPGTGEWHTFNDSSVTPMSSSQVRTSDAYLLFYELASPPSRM
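USP2 core (10nM final) preincubated 30min RT with compound in 20mM Tris-HCl pH 8.0, 2mM CaCl2, 2mM beta-mercaptoethanol, 0.05% CHAPS; 25nM Ub-CHOP2 plus 25nM reporter substrate added, fluorescence (Ex485/Em531) read after 60min.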
Tb PGK inh: T. brucei PGK inhibition; actives 0.043% (n = 380,000); AID 602233; PGK/GAPDH coupled, Kinase-Glo luminescence, 60 min; Potency, µM (series often up to 57.5 µM), actives largely listed as inhibitors; further: nearly all actives have a fitted effect of over 60% in size
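Luminescent ATP detection (Kinase-Glo Plus) follows a 60-minute room-temperature incubation, with wells lacking PGK as controls. Buffer: 100 mM TEA (pH 7.6), 5 mM MgCl2, 0.01% Tween-20. Coupling enzyme GAPDH (100 nM final) supplies unstable 1,3-BPG in-well.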
Tb PFK KinaseGlo: Tb phosphofructokinase inhibition, orthogonal luminescence; actives 47% (n = 1,100); Tb PFK enzyme, ATP depletion, Kinase-Glo Plus luminescence; Potency, µM (highest dose often 57.5 µM); shares compounds with Tb PFK inh-1; calls by dose curve; further: nearly all actives have a fitted effect of over 60% in size
Tb PFK inh-2: validation of T. brucei phosphofructokinase inhibitors; shares compounds with Tb PFK inh-1; purified T. brucei PFK, ADP-Glo luminescence, 45 min; Potency, µM (series often up to 57.5 µM), actives largely listed as inhibitors; actives 41% (n = 1,100); AID 504637; further: nearly all actives have a fitted effect of over 60% in size
Large screens that a line does not name were inactive (follow-up assays come after a bar, where shown). Unless noted, the call rests on the fitted dose curve; in most records, active means well fitted curve in the direction sought with a large enough effect; inconclusive means small, poorly fitted or top-dose-only effect, or another doubt; inactive means no such curve, though single readings can be large; an effect the other way counts as inactive or inconclusive.

CCC(Oc1ccc(Cl)cc1)C(=O)OC1CC2CCC(C1)N2C (configuration not stated)	none (no result: GLS inh, Tb PFK inh-1, USP2a inh, Tb PGK inh)
O=C(Cc1ccc([N+](=O)[O-])cc1)N1CCN(Cc2ccc3c(c2)OCO3)CC1	none
O=Cc1cn(Cc2cccc([N+](=O)[O-])c2)c2ccccc12	Tb PFK inh-1 inconclusive | Tb PFK KinaseGlo inconclusive | Tb PFK inh-2 inactive
NCC(O)c1cccc(O)c1 (configuration not stated)	none (no result: Tb PFK inh-1, USP2a inh, Tb PGK inh)
NC(=O)c1ccc(C(=O)Nc2ccc([As](=O)(O)O)cc2)cc1	none (no result: GLS inh, Tb PGK inh)
CC(=O)Nc1ccc([As](=O)(O)c2ccc([N+](=O)[O-])cc2)cc1	none
Cc1cc(NS(=O)(=O)c2ccc(NC(=O)/C=C/c3ccc(C)o3)cc2)nc(C)n1	GLS inh 10µM, Tb PFK inh-1 inconclusive | Tb PFK KinaseGlo inactive | Tb PFK inh-2 inconclusive
COC(=O)c1ccc(C(C(=O)NC2CCCCC2)N(CCN2CCOCC2)C(=O)Cc2cccs2)cc1 (configuration not stated)	none
Cc1ccc(S(=O)(=O)CNC(=S)c2ccc3ccccc3c2)cc1	Tb PFK inh-1 inconclusive | Tb PFK KinaseGlo inactive | Tb PFK inh-2 30µM
COc1ccc(C(=O)Nc2ccc(Cl)cc2C(=O)c2ccccc2)c(OC)c1	none (no result: Tb PFK inh-1, USP2a inh)
O=C1CC(N2CCN(c3ccc(Cl)c(Cl)c3)CC2)C(=O)N1 (configuration not stated)	Tb PFK inh-1 6µM | Tb PFK KinaseGlo inconclusive | Tb PFK inh-2 inconclusive
COC(=O)c1ccc(-c2noc(CN(C)CCC3CCCCO3)n2)cc1 (configuration not stated)	Tb PFK inh-1 inconclusive, GCN5L2 inh inconclusive | Tb PFK KinaseGlo inactive | Tb PFK inh-2 inconclusive
CN1CCC(OC(=O)Cc2ccccc2)CC1	none (no result: Tb PGK inh)
CCOc1ccc2c3c1O[C@H]1[C@@H](O)C=C[C@H]4[C@@H](C2)N(C)CC[C@@]341	none (no result: Tb PFK inh-1, USP2a inh, Tb PGK inh)
COP(=O)(OC)[C@@H](O)C(Cl)(Cl)Cl	none (no result: GLS inh, Tb PFK inh-1, USP2a inh, Tb PGK inh)
Cc1ccc(S(=O)(=O)NP(=O)(Oc2ccccc2)Oc2ccccc2)cc1	none (no result: Tb PGK inh)
COc1ccc(CC(=O)OCC(=O)NC2CC2)cc1	Tb PFK inh-1 24µM | Tb PFK KinaseGlo inconclusive | Tb PFK inh-2 inactive
CC(=O)c1cc(Cc2csc(C(C)=O)c2)cs1	Tb PFK inh-1 27µM | Tb PFK KinaseGlo 13µM | Tb PFK inh-2 30µM
COc1ccc(C(=O)COC(=O)c2ccccc2O)c(OC)c1	Tb PFK inh-1 6.7µM, GCN5L2 inh inconclusive, USP2a inh inconclusive | Tb PFK KinaseGlo inactive | Tb PFK inh-2 inactive
CCOc1cc(/C=C\[N+](=O)[O-])ccc1OCC(=O)N1CCOCC1	Tb PFK inh-1 inconclusive | Tb PFK KinaseGlo inactive | Tb PFK inh-2 inconclusive
c1cncc(CNCCc2ccc3c(c2)OCO3)c1	none
COc1cc(C(=O)Nc2ccc(Br)cc2C(=O)c2ccccc2Cl)cc(OC)c1OC	none
O=C(NCc1cccnc1)C(=O)NCC1OCCN1S(=O)(=O)c1ccc(F)cc1 (configuration not stated)	Tb PFK inh-1 inconclusive | Tb PFK KinaseGlo inconclusive | Tb PFK inh-2 inactive
CC(C)(O)C1O[C@H]2CC[C@@]3(C)[C@@](O)(CC[C@H]4Cc5c([nH]c6ccccc56)[C@@]43C)C2=CC1=O (some centres not stated)	none (no result: GLS inh, Tb PFK inh-1, USP2a inh, Tb PGK inh)
Cc1noc(NS(=O)(=O)c2ccc(NC(=O)Cc3ccc([N+](=O)[O-])cc3)cc2)c1C	Tb PFK inh-1 6µM | Tb PFK KinaseGlo 3.4µM | Tb PFK inh-2 12µM
C=C[C@@H]1CN2CC[C@H]1C[C@H]2[C@H](O)c1ccnc2ccccc12	none (no result: Tb PFK inh-1, USP2a inh, Tb PGK inh)
CC(Nc1cccc([N+](=O)[O-])c1)C(=O)Nc1ccc(S(=O)(=O)N2CCCC2)cc1 (configuration not stated)	Tb PFK inh-1 inconclusive | Tb PFK KinaseGlo inconclusive | Tb PFK inh-2 inconclusive
Cc1cccc(Cn2cc(C=O)c3ccccc32)c1	none
Oc1ccc(/C=N/N=C/c2ccc(O)c(O)c2)cc1O	GLS inh inconclusive, Tb PFK inh-1 2.7µM, Tb PGK inh inconclusive | Tb PFK KinaseGlo inconclusive | Tb PFK inh-2 inconclusive
Cc1cnc2c(C(=O)O)c(Cl)ccc2c1	none (no result: GLS inh, Tb PFK inh-1, USP2a inh, Tb PGK inh)
CC1(C)C(=O)Nc2ccccc2N1C(=O)COC(=O)Cc1ccc(Cl)c(Cl)c1	Tb PFK inh-1 24µM | Tb PFK KinaseGlo inconclusive | Tb PFK inh-2 inconclusive
Oc1ccc(/C=N/NP(=S)(c2ccccc2)c2ccccc2)cc1O	none (no result: Tb PGK inh)
COc1cc2c(cc1OC)CN(C(=O)COc1ccccc1[N+](=O)[O-])CC2	Tb PFK inh-1 inconclusive | Tb PFK KinaseGlo inactive | Tb PFK inh-2 inactive
O=C(COC(=O)c1ccccc1O)Nc1cccc(S(=O)(=O)NC2=NCCCCC2)c1	Tb PFK inh-1 13µM | Tb PFK KinaseGlo inconclusive | Tb PFK inh-2 inconclusive
O=C(COc1ccccc1[N+](=O)[O-])N1CCN(CCc2ccccn2)CC1	none (no result: Tb PFK inh-1, USP2a inh)
